For one test, the target named is NOTCH4. In words: pooled miR-30 sensor sort-seq; sequence = guide strand. As to conditions: shRNA.
In the case of TTAGGGTTCTTAAATAGCGATA, the sensor-assay potency score (higher = more potent) is -1.36.

Sequence TTTCTGGTCCTTACATATCTGC gave a sensor-assay potency score (higher = more potent) of -1.07.

In the case of TTGGGACTGACAAGCATCGAGT, the sensor-assay potency score (higher = more potent) was -0.743.

Turning to TTTAGGGTTCTTAAATAGCGAT, the sensor-assay potency score (higher = more potent) was -1.06.

Another test deals with NOX3. Described as above. As to conditions: shRNA.
In turn, TAGAAATGAACACCTCTGGGGT showed a sensor-assay potency score (higher = more potent) of -0.411.

Consider TTGCATTAACAGCTATCCCATA, for which the sensor-assay potency score (higher = more potent) was -1.07.

Turning to TAGATTTCAGAAGAGCAGCGAA, the sensor-assay potency score (higher = more potent) was -0.277.

TAAAATTCAGGCACAGTGCGGA returned a sensor-assay potency score (higher = more potent) of -0.0572.

The sequence TTGAGGTAGCTCTCGTTAGGGG displayed a sensor-assay potency score (higher = more potent) of -0.746.

TAAAGCTATGTGAAGAGCCTGA: the sensor-assay potency score (higher = more potent) was 0.784.

As for TTGAACCCAAAATAACTCGTGT, the sensor-assay potency score (higher = more potent) was -0.176.

In the case of TAATAGAAATGAACACCTCTGG, the sensor-assay potency score (higher = more potent) was -0.368.

For the sequence TAGCGGTCTCTACAGAAGGTGA, the sensor-assay potency score (higher = more potent) is -1.67.

The sequence TAATTATTCTTTCACATGCATA had a sensor-assay potency score (higher = more potent) of -1.3.

TACCAGAACAACTCATAGGAGG: the sensor-assay potency score (higher = more potent) was -0.91.

The target of the next test is NOXA1. The description is as above. Conditions: shRNA.
As for TTGGTCCAGGGCTGAGTCCAGG, the sensor-assay potency score (higher = more potent) was -1.7.

As to TCACACAGGACGTCCACCGTGT, the sensor-assay potency score (higher = more potent) was 0.181.

As for TCTGTCTCTGCATCGAGGGGGC, the sensor-assay potency score (higher = more potent) was -0.532.

For the sequence TGGCATCATGGTTCGCTCCTGG, the sensor-assay potency score (higher = more potent) is -0.558.

On to TGGTAGGCAGTCGACGTGCAGC, for which the sensor-assay potency score (higher = more potent) is -1.86.

The sequence TCTGCAGCGACTCCTCCTCGGG registered a sensor-assay potency score (higher = more potent) of -1.51.

In the case of TTGTGTAGCACCTCCCAGGCTT, the sensor-assay potency score (higher = more potent) is -0.348.

As to ACATTGTGTAGCACCTCCCAGG, the sensor-assay potency score (higher = more potent) was -1.3.

As to TCCTGGTAGGCAGTCGACGTGC, the sensor-assay potency score (higher = more potent) was -1.54.

TTGGGGAAGATGCCGATGCGGC gave a sensor-assay potency score (higher = more potent) of -1.12.

As for TTAGGGACCTGGCATCATGGTT, the sensor-assay potency score (higher = more potent) was -1.05.

As for TAACTGAGTTGCCCAAGCTGGG, the sensor-assay potency score (higher = more potent) was -1.24.

The next test addresses NPBWR1. The description is as above. As to conditions: shRNA.
TCACCGCGTAGACAACTGGTAC displayed a sensor-assay potency score (higher = more potent) of -1.33.

TTGGAGCAGCTCAGCGCCGGGT displayed a sensor-assay potency score (higher = more potent) of -1.46.

For TTGATGGGCAGCACCAGCGTGA, the sensor-assay potency score (higher = more potent) was -0.969.

Consider TAGAGGACACAGATGGTGGACA, for which the sensor-assay potency score (higher = more potent) is -0.757.

As to TGATGAAGTAGGAGATAGCGAT, the sensor-assay potency score (higher = more potent) is -0.908.

TTGGTGACGGTCTTCATGCGGG returned a sensor-assay potency score (higher = more potent) of -0.52.

TAGAGGAAGGGGTTGAGGCAGC showed a sensor-assay potency score (higher = more potent) of 0.0364.

Regarding TTGTACTGGTCGATAGCCACGA, the sensor-assay potency score (higher = more potent) is -0.0597.

As for TGTTGTACTGGTCGATAGCCAC, the sensor-assay potency score (higher = more potent) is -0.835.

Consider TGTACTGGTCGATAGCCACGAT, for which the sensor-assay potency score (higher = more potent) was -0.544.

For TCGATAGCCACGATGAGCTTGC, the sensor-assay potency score (higher = more potent) was 0.0042.

On to AACTGGTACAGCCACCGCCAGC, for which the sensor-assay potency score (higher = more potent) was -1.89.

(Values after the OligoGym collection.)
Further: reference of the scale not given here.
